Here are results for 25 compounds from PubChem BioAssay (NCI).

Molecules are shown by their SMILES. Compounds without any hit were thinned out: in the full panel of roughly 83,000, 20% have a hit.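 Testing used 96-well plates and a 48-hour single-concentration exposure. Example: -40 means 40% of the starting cells died.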 Activity calls are given as the source filed them. How the source made its calls: active means growth percent below 10; inactive means the rest.

For this assay, the system named is UO-31 renal. The experiment in a line: NCI-60 one-dose screen, 48 h (100 = growth as untreated, 0 = no growth, -100 = all killed). The conditions noted are these: 10 µM.
With `CN(C)CCN(Cc1ccccc1)c1ccc2ccccc2n1`, the growth is 76.2% (inactive). `CCN(CC)CCOc1cccc2c1C(=O)c1cccc(OCCN(CC)CC)c1C2=O`: the growth is 41% (inactive). Regarding `O=C(NCCCNS(=O)(=O)c1ccc(Cl)cc1)Nc1ccc(-n2cc(-c3ccncc3)c(-c3ccc(Cl)c(O)c3)n2)cc1`, the growth is 40.9% (inactive).

With `C1CN(CC2CCC(CN3CCOCC3)O2)CCO1` (stereo not given), the growth was 93.6% (inactive).

Turning to `NC(N)=N/N=C(\c1ccccc1)C(O)c1ccccc1` (stereo not given), the growth was 81.1% (inactive). With `N#CC1=C(N)Oc2cc(N)ccc2C1c1cccnc1` (stereo not given), the growth was 84.8% (inactive). For `CCOC(=O)c1cc(C(=O)c2cc(OC)cc(OC)c2)n2nc(C)ccc12`, the growth was 44.9% (inactive). As to `COc1cc(C)ccc1Oc1nc(Nc2ccc(N3CCOCC3)cc2)ncc1NC(=O)Nc1cc(C(F)(F)F)cc(C(F)(F)F)c1`, the growth is 67.5% (inactive). Take `COc1ccc(/C=C2\CCCC3C2=Nc2ccccc2NC3c2ccc(OC)cc2)cc1` (stereo not given): the growth is 74.1% (inactive).

`CCN(CC)CC(=O)N(CC)c1ccc(C)c(Cl)c1`: the growth is 90.7% (inactive). On to `O=C(CC(CC(=O)c1ccccc1)c1ccccc1O)c1ccccc1`, for which the growth is 78.4% (inactive).

As to `C=C(C)[C@@H]1CC[C@]2(COCCC#N)CC[C@]3(C)[C@H](CC[C@@H]4[C@@]5(C)Cc6c([nH]c7ccccc67)C(C)(C)[C@@H]5CC[C@]43C)[C@@H]12`, the growth was 94.2% (inactive). As for `Fc1ccc2[nH]cc(-c3nc(-c4ccsc4)cs3)c2c1`, the growth was 74.4% (inactive). For the compound `COc1cc(-c2nn(-c3cccc(NC(=O)CCN4CCN(Cc5ccccc5)CC4)c3)cc2-c2ccncc2)ccc1Cl`, the growth is 15.6% (inactive). In the case of `Cc1cc(=O)n2nnc3cc(Cl)c(Cl)cc3n12`, the growth was 81.3% (inactive).

Regarding `O=C(/C=C/C=C/c1c(C2CC2)nc2ccccc2c1-c1ccc(F)cc1)c1cccs1`, the growth was -43.8% (active). For `CC(=O)[C@H]1CC[C@]2(C)[C@@H]1CC[C@@H]1[C@@]3(C)CC(CCC#N)(CCC#N)C(=O)C(C)(C)[C@@H]3CC[C@]12C` the value was 82% (inactive); for `CCNCC(=O)Nc1ccc(C(=O)OCC)cc1`, 95% (inactive); for `S=C(NCc1ccccc1)NCc1ccccc1`, 87.1% (inactive). On to `NNC(=O)Oc1c(Cl)cc(Cl)cc1[N+](=O)[O-]`, for which the growth is 87.4% (inactive).

`CN1CCN(CCC(=O)Nc2cccc(-n3cc(-c4ccncc4)c(-c4ccc(Cl)c(O)c4)n3)c2)CC1`: the growth was 46.9% (inactive). In the case of `O=S(=O)(O)c1cccc(Nc2ccc3ccccc3c2)c1`, the growth is 68.9% (inactive). As for `CCN(CC)CCOc1ccc2c(c1O)C(=O)c1ccccc1C2=O`, the growth is 67.3% (inactive). `S=C(SSC(=S)N(c1ccccc1)c1ccccc1)N(c1ccccc1)c1ccccc1`: the growth was 97.1% (inactive).

On to `CN1CCN(CC(=O)Nc2cccc(-n3cc(-c4ccncc4)c(-c4ccc(Cl)c(O)c4)n3)c2)CC1`, for which the growth was 50.2% (inactive).
